# Inconclusive results are not listed. Some compounds were tested as several samples or in several runs, with calls that do not always agree. Active and inactive are the calls of the source. The calls were made as follows, unless noted: active = hit-call score of the fitted dose curve at least 0.9, where 1 is the maximum; inconclusive = response in the unintended direction; inactive = score below 0.9.
# Experiments:
# [1] = biological target: Nucleoli Translocation, AR (gene 367) (UniProt P10275); assay: UPITT_HCI_U2OS_AR_TIF2_Nucleoli_Antagonist: University of Pittsburgh U2OS Androgen Receptor-Transcriptional Intermediary Factor 2 (AR-TIF2) Antagonism High Content Imaging Assay for Nucleoli Translocation (AID 2283997)
# Method in brief: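 U2OS cells expressing RFP-tagged human AR and GFP-tagged TIF2 were imaged by high-content fluorescence microscopy for red AR signal in the nucleolar region. Compounds were screened at 20 uM final (0.2% DMSO), with activity fitted relative to DHT as baseline.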
# [2] = biological target: Nucleoli Translocation, AR (gene 367) (UniProt P10275); assay: UPITT_HCI_U2OS_AR_TIF2_Nucleoli_Agonist: University of Pittsburgh U2OS Androgen Receptor-Transcriptional Intermediary Factor 2 (AR-TIF2) Agonism High Content Imaging Assay for Nucleoli Translocation (AID 2283998)
# Method in brief: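 Red-tagged human androgen receptor co-expressed with GFP-tagged TIF2 serves as the binding reporter. Primary testing used 20 uM final (0.2% DMSO); follow-up dose response covered 0.195 to 50 uM final (0.5% DMSO).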
# [3] = biological target: Ratio of Nucleoli Translocation and Cytoplasm, AR (gene 367) (UniProt P10275); assay: UPITT_HCI_U2OS_AR_TIF2_Nucleoli_Cytoplasm_Ratio_Antagonist: University of Pittsburgh U2OS Androgen Receptor-Transcriptional Intermediary Factor 2 (AR-TIF2) Antagonism High Content Imaging Assay for Ratio of Nucleoli Translocation and Cytoplasm (AID 2283999);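 also: antagonists lower the DHT-driven ratio of nucleolar to cytoplasmic red signal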
# Method in brief: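 U2OS cells expressing RFP-tagged human AR and GFP-tagged TIF2; compounds tested at 20 uM final (0.2% DMSO) in primary screen, 0.195–50 uM (0.5% DMSO) for concentration response. Readout: nucleolar-to-cytoplasmic red fluorescence ratio by high-content imaging, fitted relative to DHT.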
# [4] = biological target: Ratio of Nucleoli Translocation and Cytoplasm, AR (gene 367) (UniProt P10275); assay: UPITT_HCI_U2OS_AR_TIF2_Nucleoli_Cytoplasm_Ratio_Agonist: University of Pittsburgh U2OS Androgen Receptor-Transcriptional Intermediary Factor 2 (AR-TIF2) Agonism High Content Imaging Assay for Ratio of Nucleoli Translocation and Cytoplasm (AID 2284000);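 also: hits raise the red nucleolar to cytoplasm ratio above vehicle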
# Method in brief: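 U2OS cells expressing RFP-tagged human AR and GFP-tagged TIF2 were imaged by high-content fluorescence microscopy. The endpoint is the ratio of nucleolar to cytoplasmic red fluorescence, fitted for gain of signal relative to DMSO. Concentration-response spanned 0.195 to 50 uM final (0.5% DMSO).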
# [5] = CCTE_Harrill_HTTr_Viability_MCF7: CCTE's 6-hour Cell Viability Assessment for the High-Throughput Transcriptomics (HTTr) Platform, in MCF-7 cells cultured in DMEM + 10% fetal bovine serum, Harrill Lab (AID 2284010; active = hit-call score of the fitted dose curve at least 0.9, where 1 is the maximum; inactive = score below 0.9)
# Method in brief: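 Membrane integrity was scored by high-content imaging of propidium iodide dye exclusion after a 6 h exposure across an eight-point dilution series. Data were fitted bidirectionally relative to DMSO as negative control and baseline.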
# [6] = CCTE_Harrill_HTTr_Apoptosis_MCF7: CCTE's 6-hour Apoptosis Assessment for the High-Throughput Transcriptomics (HTTr) Platform, in MCF-7 cells cultured in DMEM + 10% fetal bovine serum, Harrill Lab (AID 2284011; active = hit-call score of the fitted dose curve at least 0.9, where 1 is the maximum; inactive = score below 0.9)
# Method in brief: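 Cells are dosed with test chemicals at eight concentrations and imaged 6 hours later for caspase-3/7 activity using a green fluorogenic detection reagent. Activity is fitted in both directions against DMSO controls.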
# [7] = biological target: PGR (gene 5241) (UniProt P06401); assay: TOX21_PR_LUC_Followup_Antagonist: Tox21 HEK293 Progesterone Receptor (PR) Antagonism Luciferase Follow-Up Assay (AID 2283938);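 also: curve fitted upward as signal gain over DMSO baseline despite antagonist label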
# Method in brief: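 A follow-up to the PR bla screen using HEK293-PR-A-luc cells, multiplexed with cell viability to flag cytotoxicity. Reporter luminescence after 16 h compound exposure was analysed relative to DMSO.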
# [8] = TOX21_PR_LUC_Followup_Agonist_viability: Viability Assessment in the Tox21 HEK293 Progesterone Receptor (PR) Agonism Luciferase Follow-Up Assay (AID 2283941);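 also: loss of signal means cytotoxicity so actives lower viability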
# Method in brief: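 HEK293-PR-A-luc cells, pre-cultured 5 days in 10% charcoal-stripped FBS, were seeded at 3,000 cells/well, rested 5 h at 37C, then given compound in DMSO for 16 h at 37C. Cellular ATP was read by CellTiter-Glo luminescence; signal loss indicates cytotoxicity.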
# [9] = CCTE_Shafer_MEA_acute_spike_number: CCTE's Neural Acute Assay for Total Number of Spikes, Shafer Lab (AID 2284008; active = hit-call score of the fitted dose curve at least 0.9, where 1 is the maximum; inactive = score below 0.9;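 as to AC50: curve fitted for decrease in spike count so AC50 reflects inhibitors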)
# Method in brief: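 Cortical neurons from rat, matured to DIV 13 or 15 on microelectrode arrays, are recorded at 37 C before and during 40-min exposure to 0.03-40 uM compound. Wells need >/= 10 active electrodes.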
# [10] = CCTE_Shafer_MEA_acute_firing_rate_mean: CCTE's Neural Acute Assay for Mean Firing Rate, Shafer Lab (AID 2284009; active = hit-call score of the fitted dose curve at least 0.9, where 1 is the maximum; inactive = score below 0.9;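 also: analyzed for loss of signal so actives lower firing rate relative to DMSO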)
# Method in brief: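 Read-out: well-mean spike rate (spikes/recording length/electrodes), % change from 40 min pre-dose baseline to 40 min with compound. Rat cortical cultures, DIV 13 or 15, 37 C; 0.03-40 uM; DMSO as negative control.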
# [11] = biological target: Thyroid hormone receptor alpha (Rattus norvegicus) + Thyroid hormone receptor beta (Rattus norvegicus) (UniProt P18113+P63059); assay: TOX21_TR_LUC_GH3_Agonist_Followup: Tox21 GH3 Thyroid Hormone Receptor Agonism Luciferase Follow-Up Assay (AID 2283939)
# Method in brief: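 Rat GH3 cells (1,500/well) in serum-free assay medium, treated with 15-point series, 92 uM to 5 nM final, for 24 h at 37C. Luciferase via ONE-Glo luminescence; gain of signal fitted against DMSO, T3 positive control.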
# [12] = biological target: THRA (gene 7067) (UniProt P10827); assay: TOX21_TRA_COA_Agonist_Followup_ratio: Tox21 Thyroid Hormone Receptor alpha Agonism through Coactivator Recruitment Follow-Up Assay, Ratio (AID 2283948; active = hit-call score of the fitted dose curve at least 0.9, where 1 is the maximum; inactive = score below 0.9)
# Method in brief: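 First, compound was incubated with 2.5 nM GST-TRα LBD in 0.10% BSA. Next, 200 nM fluorescein-SRC-2 and 2 nM Tb-anti-GST antibody were added. Finally, the 520:495 nm ratio was normalized to DMSO and T3 controls.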
# [13] = biological target: THRB (gene 7068) (UniProt P10828); assay: TOX21_TRB_COA_Agonist_Followup_ratio: Tox21 Thyroid Hormone Receptor beta Agonism through Coactivator Recruitment Follow-Up Assay, Ratio (AID 2283963; active = hit-call score of the fitted dose curve at least 0.9, where 1 is the maximum; inactive = score below 0.9)
# Method in brief: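 Agonism is measured as coactivator recruitment in a purified-protein TR-FRET format, using GST-TRβ LBD at 5.0 nM, fluorescein-SRC-2 peptide at 200 nM and Tb-labeled anti-GST antibody at 2 nM. Values are 520:495 nm ratios relative to DMSO (0%) and T3 (100%).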
# [14] = biological target: Retinoic acid receptor RXR-alpha (Homo sapiens) (UniProt P19793); assay: TOX21_TR_RXR_BLA_Agonist_Followup_ratio: Tox21 Thyroid Hormone Receptor beta Retinoid X Receptor alpha (RXRa) Agonism Beta-lactamase (BLA) Follow-Up Assay, Ratio (AID 2283968)
# Method in brief: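 RXRa-UAS-bla HEK293T cells (GAL4 beta-lactamase reporter) were treated with compounds at 11 concentrations in triplicate for 16 h at 37C/5% CO2, then loaded with CCF4-AM substrate for 2 h at room temperature; activity is the 460:530 nm ratio versus DMSO baseline.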
# [15] = TOX21_TRB_BLA_Antagonist_Followup_viability: Viability Assessment in the Tox21 Thyroid Hormone Receptor beta Antagonism Beta-lactamase (BLA) Follow-Up Assay (AID 2283961)
# Method in brief: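 Cytotoxicity is measured in parallel with the antagonist-mode TRβ beta-lactamase screen, using ATP-coupled luciferase luminescence. Engineered HEK293T cells are treated for 18 h with 11-point compound series in triplicate.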
# [16] = TOX21_TR_RXR_BLA_Antagonist_Followup_viability: Viability Assessment in the Tox21 Thyroid Hormone Receptor beta Retinoid X Receptor alpha (RXRa) Antagonism Beta-lactamase (BLA) Follow-Up Assay (AID 2283979)
# Method in brief: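 RXRa-UAS-bla HEK293T cells seeded 2,500/well in phenol red-free DMEM with 2% charcoal-stripped FBS, attached 5 h, then exposed to compounds at 11 concentrations in triplicate for 16 h at 37C/5% CO2. Viability read by CellTiter-Glo ATP luminescence; bidirectional fit versus DMSO.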
# [17] = TOX21_PR_LUC_Followup_Antagonist_viability: Viability Assessment in the Tox21 HEK293 Progesterone Receptor (PR) Antagonism Luciferase Follow-Up Assay (AID 2283940)
# Method in brief: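 HEK293-PR-A-luc cells, precultured 5 days in assay medium with 10% charcoal-stripped FBS, were seeded at 3,000 cells/well, treated with compounds in DMSO for 16 h at 37C, and viability was read as cellular ATP by CellTiter-Glo luminescence.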
# Ratio of Nucleoli Translocation and Cytoplasm, AR (gene 367), sequence (P10275 whole entry, looked up): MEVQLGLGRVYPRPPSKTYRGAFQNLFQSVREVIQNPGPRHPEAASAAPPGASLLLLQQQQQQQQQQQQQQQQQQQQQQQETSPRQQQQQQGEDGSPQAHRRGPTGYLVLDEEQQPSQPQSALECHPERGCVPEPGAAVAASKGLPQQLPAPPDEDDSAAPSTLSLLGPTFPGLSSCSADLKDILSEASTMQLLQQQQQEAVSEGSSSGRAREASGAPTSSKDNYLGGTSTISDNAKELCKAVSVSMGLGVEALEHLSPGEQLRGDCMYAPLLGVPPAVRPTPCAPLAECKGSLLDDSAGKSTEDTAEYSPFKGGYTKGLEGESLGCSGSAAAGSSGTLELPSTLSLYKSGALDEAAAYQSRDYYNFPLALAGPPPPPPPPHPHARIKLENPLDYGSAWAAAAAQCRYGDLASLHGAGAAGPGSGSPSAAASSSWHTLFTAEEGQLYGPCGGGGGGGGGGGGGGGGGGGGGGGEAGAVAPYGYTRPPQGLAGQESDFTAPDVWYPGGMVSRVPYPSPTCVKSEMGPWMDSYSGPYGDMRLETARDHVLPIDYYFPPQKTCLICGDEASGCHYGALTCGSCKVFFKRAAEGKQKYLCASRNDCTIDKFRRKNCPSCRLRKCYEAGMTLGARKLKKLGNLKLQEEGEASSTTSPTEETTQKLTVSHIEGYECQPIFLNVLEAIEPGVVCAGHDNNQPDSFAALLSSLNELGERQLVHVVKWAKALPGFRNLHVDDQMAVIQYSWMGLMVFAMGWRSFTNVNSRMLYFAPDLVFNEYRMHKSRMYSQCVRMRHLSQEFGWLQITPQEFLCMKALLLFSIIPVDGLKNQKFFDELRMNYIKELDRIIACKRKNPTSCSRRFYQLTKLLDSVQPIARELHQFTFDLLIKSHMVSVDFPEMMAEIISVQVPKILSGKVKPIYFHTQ
# Nucleoli Translocation, AR (gene 367), sequence (P10275 whole entry, looked up): as above
# PGR (gene 5241), sequence (P06401 whole entry, looked up): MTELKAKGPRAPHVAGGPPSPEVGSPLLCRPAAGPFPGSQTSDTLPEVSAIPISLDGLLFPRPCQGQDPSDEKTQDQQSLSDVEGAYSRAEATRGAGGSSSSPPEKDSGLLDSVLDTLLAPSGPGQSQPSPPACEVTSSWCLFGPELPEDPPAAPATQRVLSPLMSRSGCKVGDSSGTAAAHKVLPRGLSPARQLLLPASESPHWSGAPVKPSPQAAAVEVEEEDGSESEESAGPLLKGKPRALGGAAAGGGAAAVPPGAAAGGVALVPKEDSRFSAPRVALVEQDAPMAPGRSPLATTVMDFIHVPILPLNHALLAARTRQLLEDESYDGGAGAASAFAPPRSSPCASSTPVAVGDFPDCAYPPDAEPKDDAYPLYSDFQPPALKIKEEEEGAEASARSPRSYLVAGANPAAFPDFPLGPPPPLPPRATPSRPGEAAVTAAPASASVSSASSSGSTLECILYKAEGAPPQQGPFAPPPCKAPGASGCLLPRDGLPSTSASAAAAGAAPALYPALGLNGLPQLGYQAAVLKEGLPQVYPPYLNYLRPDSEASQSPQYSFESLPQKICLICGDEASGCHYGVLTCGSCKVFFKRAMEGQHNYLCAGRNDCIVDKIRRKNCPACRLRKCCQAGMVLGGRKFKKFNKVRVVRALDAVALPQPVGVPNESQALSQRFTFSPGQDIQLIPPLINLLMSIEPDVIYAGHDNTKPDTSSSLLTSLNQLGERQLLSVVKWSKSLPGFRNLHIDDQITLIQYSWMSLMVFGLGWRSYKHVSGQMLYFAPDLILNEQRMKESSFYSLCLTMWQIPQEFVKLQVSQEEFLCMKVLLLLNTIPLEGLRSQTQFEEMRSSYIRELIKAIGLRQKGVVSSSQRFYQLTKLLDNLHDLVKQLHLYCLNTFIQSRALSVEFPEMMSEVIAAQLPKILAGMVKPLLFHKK
# THRB (gene 7068), sequence (P10828 whole entry, looked up, the tested form may be a part): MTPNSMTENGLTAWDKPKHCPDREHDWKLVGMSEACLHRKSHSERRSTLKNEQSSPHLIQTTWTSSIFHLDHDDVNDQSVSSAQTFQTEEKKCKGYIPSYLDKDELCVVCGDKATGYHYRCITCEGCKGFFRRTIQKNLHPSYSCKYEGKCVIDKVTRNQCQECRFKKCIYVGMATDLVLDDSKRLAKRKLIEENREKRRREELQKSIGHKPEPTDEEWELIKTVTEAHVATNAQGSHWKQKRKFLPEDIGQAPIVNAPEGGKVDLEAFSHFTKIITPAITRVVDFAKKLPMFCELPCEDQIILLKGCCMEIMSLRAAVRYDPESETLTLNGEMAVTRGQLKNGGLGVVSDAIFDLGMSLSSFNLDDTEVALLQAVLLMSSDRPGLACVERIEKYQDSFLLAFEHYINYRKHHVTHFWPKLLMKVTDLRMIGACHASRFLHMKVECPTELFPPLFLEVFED
# THRA (gene 7067), sequence (P10827 whole entry, looked up, the tested form may be a part): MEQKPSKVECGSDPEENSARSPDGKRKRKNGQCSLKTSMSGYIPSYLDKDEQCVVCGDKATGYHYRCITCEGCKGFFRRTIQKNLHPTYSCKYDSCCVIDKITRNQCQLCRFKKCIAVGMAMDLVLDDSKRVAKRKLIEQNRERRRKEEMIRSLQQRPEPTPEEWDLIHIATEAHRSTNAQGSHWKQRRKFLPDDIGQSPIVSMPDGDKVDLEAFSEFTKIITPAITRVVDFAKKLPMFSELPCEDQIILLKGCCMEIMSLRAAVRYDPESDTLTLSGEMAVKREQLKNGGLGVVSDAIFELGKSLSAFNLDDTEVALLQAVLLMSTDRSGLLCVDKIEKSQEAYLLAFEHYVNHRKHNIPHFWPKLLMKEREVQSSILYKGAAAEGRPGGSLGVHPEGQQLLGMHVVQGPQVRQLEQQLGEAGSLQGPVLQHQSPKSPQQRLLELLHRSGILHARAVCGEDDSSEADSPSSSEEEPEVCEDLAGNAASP
# Retinoic acid receptor RXR-alpha (Homo sapiens), sequence (P19793 whole entry, looked up, the tested form may be a part): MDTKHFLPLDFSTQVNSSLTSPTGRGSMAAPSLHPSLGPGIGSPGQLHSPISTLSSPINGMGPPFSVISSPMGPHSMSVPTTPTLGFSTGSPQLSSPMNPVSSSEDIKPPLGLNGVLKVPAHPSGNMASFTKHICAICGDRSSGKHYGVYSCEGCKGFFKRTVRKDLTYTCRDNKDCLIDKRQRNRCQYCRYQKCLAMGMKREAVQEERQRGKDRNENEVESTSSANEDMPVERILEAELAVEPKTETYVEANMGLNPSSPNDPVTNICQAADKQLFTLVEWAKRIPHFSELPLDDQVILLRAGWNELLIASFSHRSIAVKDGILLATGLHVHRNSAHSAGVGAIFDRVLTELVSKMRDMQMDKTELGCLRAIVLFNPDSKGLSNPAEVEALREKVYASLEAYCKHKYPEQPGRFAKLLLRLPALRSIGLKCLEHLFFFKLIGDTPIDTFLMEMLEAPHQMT
# Thyroid hormone receptor alpha (Rattus norvegicus) + Thyroid hormone receptor beta (Rattus norvegicus), sequence (P63059 whole entry, looked up): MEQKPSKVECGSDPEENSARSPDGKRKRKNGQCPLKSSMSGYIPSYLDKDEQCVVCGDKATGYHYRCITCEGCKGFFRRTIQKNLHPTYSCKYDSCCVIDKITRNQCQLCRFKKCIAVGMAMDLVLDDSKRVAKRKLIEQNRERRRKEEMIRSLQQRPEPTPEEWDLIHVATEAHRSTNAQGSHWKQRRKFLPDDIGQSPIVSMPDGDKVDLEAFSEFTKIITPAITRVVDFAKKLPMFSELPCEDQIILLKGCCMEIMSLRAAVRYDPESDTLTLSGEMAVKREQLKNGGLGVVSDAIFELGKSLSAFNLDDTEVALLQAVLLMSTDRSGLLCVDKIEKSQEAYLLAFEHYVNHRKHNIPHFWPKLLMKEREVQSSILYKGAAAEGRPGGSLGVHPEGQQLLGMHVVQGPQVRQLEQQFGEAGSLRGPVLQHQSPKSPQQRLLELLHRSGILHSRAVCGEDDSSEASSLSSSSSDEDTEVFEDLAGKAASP
# Thyroid hormone receptor alpha (Rattus norvegicus) + Thyroid hormone receptor beta (Rattus norvegicus), sequence (P18113 whole entry, looked up): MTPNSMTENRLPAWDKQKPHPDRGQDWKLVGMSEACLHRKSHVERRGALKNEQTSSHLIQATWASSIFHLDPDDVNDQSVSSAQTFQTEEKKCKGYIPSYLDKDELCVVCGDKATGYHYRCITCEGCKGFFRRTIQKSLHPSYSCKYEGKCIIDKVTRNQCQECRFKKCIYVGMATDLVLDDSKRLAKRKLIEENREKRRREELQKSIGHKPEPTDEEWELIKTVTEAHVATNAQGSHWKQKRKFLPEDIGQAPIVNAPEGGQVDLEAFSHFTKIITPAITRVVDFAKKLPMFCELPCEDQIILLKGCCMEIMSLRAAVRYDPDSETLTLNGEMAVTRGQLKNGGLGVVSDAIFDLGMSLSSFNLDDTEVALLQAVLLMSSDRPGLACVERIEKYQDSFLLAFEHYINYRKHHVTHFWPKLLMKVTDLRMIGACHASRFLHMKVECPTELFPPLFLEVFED
compound,measurement,setting,value
c1ccc2c(c1)c1cccc3ccc4cccc2c4c31,outcome,[1],inactive
same,outcome,[2],inactive
same,outcome,[3],inactive
same,outcome,[4],inactive
same,outcome,[5],inactive
same,outcome,[6],inactive
CC(=O)[C@H]1CC[C@H]2[C@@H]3CC=C4C[C@@H](O)CC[C@]4(C)[C@H]3CC[C@]12C,outcome,[7],inactive
same,outcome,[8],inactive
same,AC50,[9],7.9 nM (active)
same,AC50,[10],5.37 nM (active)
same,outcome,[5],inactive
same,outcome,[6],inactive
CC(CCO)CCCC(C)(C)O (stereo not drawn),AC50,[11],1440 nM (active)
same,outcome,[12],inactive
same,outcome,[13],inactive
same,outcome,[14],inactive
NCCCN1CCOCC1,outcome,[1],inactive
same,outcome,[2],inactive
same,outcome,[4],inactive
OC1OC[C@@H](O)[C@H](O)[C@H]1O (stereo partly drawn),outcome,[9],inactive
same,outcome,[10],inactive
CCCCC[Si](OCC)(OCC)OCC,outcome,[1],inactive
same,outcome,[4],inactive
CC(=O)O[C@]1(C(C)=O)CC[C@H]2[C@@H]3C[C@H](C)C4=CC(=O)CC[C@]4(C)[C@H]3CC[C@@]21C,outcome,[15],inactive
same,outcome,[16],inactive
same,outcome,[5],inactive
same,outcome,[6],inactive
c1ccc2[nH]ccc2c1,outcome,[1],inactive
same,outcome,[2],inactive
same,outcome,[3],inactive
same,outcome,[4],inactive
same,outcome,[5],inactive
same,AC50,[6],55300 nM (active)
same,outcome,[6],inactive
CCC/C=C/C=O,outcome,[1],inactive
same,outcome,[2],inactive
same,outcome,[3],inactive
same,outcome,[4],inactive
BrC1CCC(Br)C(Br)CCC(Br)C(Br)CCC1Br (stereo not drawn),AC50,[1],43500 nM (active)
same,outcome,[2],inactive
same,outcome,[3],inactive
same,outcome,[4],inactive
same,outcome,[5],inactive
same,outcome,[6],inactive
C#C[C@]1(O)CC[C@H]2[C@@H]3CCC4=Cc5oncc5C[C@]4(C)[C@H]3CC[C@@]21C,outcome,[7],inactive
same,outcome,[17],inactive
same,outcome,[8],inactive
same,outcome,[5],inactive
same,outcome,[6],inactive
COC(=O)C1=C(C)NC(C)=C(C(=O)OCCN(C)Cc2ccccc2)C1c1cccc([N+](=O)[O-])c1 (stereo not drawn),AC50,[7],21800 nM (active)
same,outcome,[17],inactive
same,outcome,[8],inactive
same,outcome,[5],inactive
same,outcome,[6],inactive
CCN(CC)c1ccc(C(=C2C=CC(=[N+](CC)CC)C=C2)c2ccc(S(=O)(=O)O)cc2S(=O)(=O)[O-])cc1,outcome,[1],inactive
same,outcome,[4],inactive
CCCOCC(C)O (stereo not drawn),outcome,[1],inactive
same,outcome,[2],inactive
same,outcome,[3],inactive
same,outcome,[4],inactive
same,outcome,[5],inactive
same,outcome,[6],inactive
OC[C@H]1O[C@H](O[C@]2(CCl)O[C@H](CCl)[C@@H](O)[C@@H]2O)[C@H](O)[C@@H](O)[C@H]1Cl,outcome,[9],inactive
same,outcome,[10],inactive
C[C@H]1C[C@@H]2[C@H]([C@@H](O)C[C@@]3(C)[C@H]2CC[C@]3(O)C(=O)CO)[C@@]2(C)C=CC(=O)C=C12,AC50,[9],3 nM (active)
same,AC50,[10],3 nM (active)
same,outcome,[5],inactive
same,outcome,[6],inactive
CC[Si](OC(C)=O)(OC(C)=O)OC(C)=O,outcome,[9],inactive
same,outcome,[10],inactive
O=c1cc(-c2ccccc2)oc2cc(O)cc(O)c12,outcome,[7],inactive
same,outcome,[17],inactive
same,outcome,[8],inactive
same,outcome,[1],inactive
same,outcome,[3],inactive
same,outcome,[4],inactive
same,outcome,[5],inactive
same,outcome,[6],inactive

# Reference: PubChem BioAssay (EPA / NIEHS)
